Reference: PubChem BioAssay (NCATS)
“And” between values parts separate entries of the source, which are not always exact repeats. Equal entries are not always repeated. Inconclusive results are not listed. The source holds several records for some structures; these can differ, active in one and inactive in another. The source made the active and inactive calls. Unless noted, the call rests on the fitted dose curve; in most records, active means well fitted curve in either direction with a large enough effect (not every such curve was filed as active); inconclusive means small, poorly fitted or top-dose-only effect, or another doubt; inactive means flat fitted curve, though single readings scatter.

Assays:
[1] = AP1 Signaling Pathway (AID 357);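 further: ME-180 reporter cells stimulated with EGF at its EC50 level; on the % scale 0 is the no-effect control and ±100 the full control effect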
Outline: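 AP-1-bla ME-180 cells, Opti-MEM + 0.5% dialyzed FBS, plated overnight 37 °C. Cpd titration + EC50 EGF, 5 h 37 °C. CCF4 2.5 h RT; ex 405, em 460/530 ratio → %activity, AC50.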

[2] = target: Cytochrome P450 1A2 (Homo sapiens) (UniProt P05177); test: p450-cyp1a2 (AID 410; calls by dose curve; further: potency means the concentration at half of the fitted maximal effect;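 on activity change, negative = inhibition: -100% = full effect of reference inhibitor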)
Chain of Cytochrome P450 1A2 (Homo sapiens) (P05177 whole entry, looked up): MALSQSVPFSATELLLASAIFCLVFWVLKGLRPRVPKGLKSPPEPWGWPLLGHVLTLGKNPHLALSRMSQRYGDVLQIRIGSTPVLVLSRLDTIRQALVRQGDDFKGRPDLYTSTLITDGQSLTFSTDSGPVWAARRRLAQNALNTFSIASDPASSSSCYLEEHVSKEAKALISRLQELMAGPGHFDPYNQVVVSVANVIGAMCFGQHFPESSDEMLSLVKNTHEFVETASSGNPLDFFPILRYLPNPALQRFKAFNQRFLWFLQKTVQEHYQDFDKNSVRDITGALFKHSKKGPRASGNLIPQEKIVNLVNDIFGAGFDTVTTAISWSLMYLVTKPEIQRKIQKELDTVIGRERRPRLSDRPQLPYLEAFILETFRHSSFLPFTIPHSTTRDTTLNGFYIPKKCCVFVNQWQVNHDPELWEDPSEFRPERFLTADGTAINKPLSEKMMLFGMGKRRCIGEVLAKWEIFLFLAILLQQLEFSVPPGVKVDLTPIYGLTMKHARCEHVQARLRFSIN
Outline: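 20nM CYP1A2, 100uM Luciferin-ME (=Km), 100mM KPO4; cpd 10 min RT; +NADPH regen, 60 min RT; stop/detect 20 min; luminescence. Normalized to furafylline 57 uM = full inhibition.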

[3] = NFAT Signaling Pathway (AID 444); details: Jurkat NFAT-bla M1, carbachol, beta-lactamase ratio, 5 h;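 further: carbachol stimulus at about its EC50 of 1 µM final; on the % scale 0 is the no-effect control and ±100 the full control effect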
Outline: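 Read-out: CCF4 FRET ratio (460 nm/530 nm) after 1 h RT dye loading, used for %activity and AC50 from titration series. Cells: Jurkat NFAT-β-lactamase/M1 line, treated with compound plus 1 uM carbachol for 5 h, 37 °C.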

[4] = Stat Signaling Pathway (AID 446);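 further: ME-180 cervical cancer cells given 40 pM IL-6 alongside compound; SIE-controlled beta-lactamase reporter measured as 460/530 nm FRET emission ratio; on the % scale 0 is the no-effect control and ±100 the full control effect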
Outline: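 FRET read-out (405 nm excitation, 460/530 nm emission) of a beta-lactamase reporter under a STAT-inducible element in ME-180 cervical carcinoma cells. Cells with compound receive 40 pM IL-6 for 5 h. Values are normalised to AC90 stimulation and AC90 JAK-inhibitor controls.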

[5] = target: Glucocorticoid receptor (Homo sapiens) (UniProt P04150); test: GR-GFP Redistribution (AID 450;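 active means compounds whose dose series gives a full or clear partial fitted curve of increased nuclear translocation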; further: potency means the concentration at half of the fitted maximal effect); details: U2OS GR-GFP nuclear translocation, laser cytometry, 2 h
Chain of Glucocorticoid receptor (Homo sapiens) (P04150 whole entry, looked up, the tested form may be a part): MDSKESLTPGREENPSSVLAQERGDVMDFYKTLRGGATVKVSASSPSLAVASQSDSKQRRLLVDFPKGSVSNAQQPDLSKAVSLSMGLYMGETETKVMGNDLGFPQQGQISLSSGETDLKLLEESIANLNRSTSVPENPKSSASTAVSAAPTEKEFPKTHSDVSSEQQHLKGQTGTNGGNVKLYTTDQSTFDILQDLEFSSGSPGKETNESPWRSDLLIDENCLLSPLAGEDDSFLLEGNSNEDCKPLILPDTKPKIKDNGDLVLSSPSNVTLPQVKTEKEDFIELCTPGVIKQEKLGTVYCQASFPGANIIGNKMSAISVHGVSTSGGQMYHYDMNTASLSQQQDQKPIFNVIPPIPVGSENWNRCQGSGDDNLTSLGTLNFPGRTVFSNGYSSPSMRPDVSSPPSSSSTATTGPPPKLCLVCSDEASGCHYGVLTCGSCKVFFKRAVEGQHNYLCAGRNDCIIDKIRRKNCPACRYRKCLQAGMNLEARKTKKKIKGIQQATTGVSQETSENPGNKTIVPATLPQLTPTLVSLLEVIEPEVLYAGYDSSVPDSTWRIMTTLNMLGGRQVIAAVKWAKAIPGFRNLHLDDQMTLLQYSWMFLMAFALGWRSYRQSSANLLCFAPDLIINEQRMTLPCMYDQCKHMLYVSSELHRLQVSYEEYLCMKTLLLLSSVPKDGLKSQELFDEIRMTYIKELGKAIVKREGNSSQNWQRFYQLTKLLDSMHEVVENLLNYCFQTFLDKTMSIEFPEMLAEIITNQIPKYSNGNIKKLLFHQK

[6] = target: Glucocorticoid receptor (Homo sapiens) (UniProt P04150); test: GR-EFC Redistribution (AID 451; calls by dose curve; further: potency means the concentration at half of the fitted maximal effect); details: CHO-K1 GR-EFC translocation, beta-gal luminescence, 2 h
Outline: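 Translocation of GR-ED fusion to nuclear EA restores b-gal, read by luminescence after 1 h room-temperature detection. Engineered CHO-K1 biosensor cells, 1,000/well, exposed 2 h at 37 C to titrations up to 46 uM final.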

[7] = target: Mitogen-activated protein kinase 10 (Mus musculus) (UniProt Q61831); test: JNK3 AlphaScreen Assay (AID 530);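 further: kinase came from lysate of stimulated human HepG2 cells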; further: potency means the concentration at half of the fitted maximal effect;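 on activity change, negative = inhibition: signal reports phosphorylation of biotinylated GST-cJun 1-79 at Ser73 with 10 µM ATP; on the % scale 0 is the no-effect control and ±100 the full control effect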
Outline: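 Kinase buffer: 20 mM Tris-HCl pH 7.6, 10 mM MgCl2, 1 mM DTT, 0.1 mM Na3VO4, 0.01% Tween-20; ATP 10 uM. Substrate biotin-GST-cJun(1-79), enzyme from activated HepG2 lysates. Detection by Ser73 phospho-antibody AlphaScreen.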

[8] = target: 3',5'-cyclic-AMP phosphodiesterase 4B (Homo sapiens) (UniProt Q07343); test: qHTS Assay for Inhibitors of PDE-IV (AID 607; active means well fitted activation curve with a large enough effect in the main read-out, with a control signal flat, not every such curve was filed as active; further: % of control where 0% means no effect)
Chain of 3',5'-cyclic-AMP phosphodiesterase 4B (Homo sapiens) (Q07343 whole entry, looked up): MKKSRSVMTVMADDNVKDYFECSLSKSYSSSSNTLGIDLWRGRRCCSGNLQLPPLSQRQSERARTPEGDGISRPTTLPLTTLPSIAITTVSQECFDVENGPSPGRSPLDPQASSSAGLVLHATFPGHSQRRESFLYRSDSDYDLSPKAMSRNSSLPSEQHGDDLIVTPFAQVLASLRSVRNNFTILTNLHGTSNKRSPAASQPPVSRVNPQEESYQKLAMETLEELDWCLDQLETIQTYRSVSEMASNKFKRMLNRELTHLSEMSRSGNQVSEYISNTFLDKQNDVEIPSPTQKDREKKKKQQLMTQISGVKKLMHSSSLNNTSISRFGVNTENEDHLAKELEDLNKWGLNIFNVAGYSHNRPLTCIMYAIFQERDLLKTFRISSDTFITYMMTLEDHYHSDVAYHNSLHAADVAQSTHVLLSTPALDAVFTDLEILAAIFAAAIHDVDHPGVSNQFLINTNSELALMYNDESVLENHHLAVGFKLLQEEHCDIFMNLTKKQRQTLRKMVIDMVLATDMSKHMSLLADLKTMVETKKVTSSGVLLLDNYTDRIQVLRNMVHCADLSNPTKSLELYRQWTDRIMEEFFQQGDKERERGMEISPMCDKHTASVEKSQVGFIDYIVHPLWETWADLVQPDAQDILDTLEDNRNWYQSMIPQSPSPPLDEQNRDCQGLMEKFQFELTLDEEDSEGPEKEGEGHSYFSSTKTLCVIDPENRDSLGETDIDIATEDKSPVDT
Outline: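 Cell-based read-out of cAMP via a modified cyclic nucleotide-gated channel and membrane potential dye (535/590 nm) in HEK293 cells expressing PDE4 endogenously. Compounds tested up to 22.9 uM final; 100 uM RO 20-1724 reference.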

[9] = Cell Viability - BJ (AID 421; calls by dose curve;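 further: potency means the concentration at half of the fitted maximal effect; cells exposed to compound for 40 hours at 37 °C before readout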); details: BJ fibroblast viability, qHTS
Outline: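 Cytotoxicity as drop in intracellular ATP (CellTiter-Glo, 20 min RT) after 40 hr compound exposure of BJ fibroblasts at 37 °C. Titrations scaled between DMSO and 100 uM tamoxifen, Hill-fitted for AC50.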

[10] = Cell Viability - Jurkat (AID 426;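 active means dose-dependent loss of cell ATP signal giving a full or clear fitted curve, ranked by lower potency value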;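 further: potency means the concentration at half of the fitted maximal effect; cells exposed to compound for 40 hours at 37 °C before ATP read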); details: qHTS
Outline: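 Luminescent ATP read-out (CellTiter-Glo, 20 min at room temperature) after 40 hr compound exposure at 37 °C of Jurkat E6-1 cells, 5000/well. Decreased ATP taken as cytotoxicity; AC50 from standard Hill equation.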

[11] = Cell Viability - Hek293 (AID 427;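 active means compounds whose dose-response curve shows a full or clear partial loss of cell viability, called from curve shape rather than a numeric limit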;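 further: potency means the concentration at half of the fitted maximal effect; cells exposed to compound for 40 hours at 37 °C before reading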); details: qHTS
Outline: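 Luminescent ATP content (CellTiter-Glo, 20 min at room temperature) was measured after a 40 hr, 37 °C compound exposure of HEK293 cells. AC50 values came from Hill-equation fits of qHTS concentration-response data normalized to DMSO and 100 uM tamoxifen.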

[12] = Cell Viability - HepG2 (AID 433; calls by dose curve;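 further: potency means the concentration at half of the fitted maximal effect; potency for ATP loss meaning cytotoxicity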); details: qHTS
Outline: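 Read-out is luciferase-based quantitation of cellular ATP as a measure of viable HepG2 cells after 40 h treatment at 37 °C. Signal decrease is scaled between DMSO-only and 100 uM tamoxifen controls, with AC50 fitted by the Hill equation.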

[13] = Cell Viability - MRC5 (AID 434; calls by dose curve;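 further: potency means the concentration at half of the fitted maximal effect; cells exposed to compound for 40 hours at 37 °C; potency reflects cytotoxicity seen as loss of intracellular ATP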); details: MRC5 lung fibroblast viability, qHTS
Outline: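 AC50 values come from Hill-equation fits of intracellular ATP loss, measured by CellTiter-Glo luminescence. Normal lung fibroblasts (MRC5) had 40 hr compound treatment at 37 C, normalized between DMSO and 100 uM tamoxifen.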

[14] = Cell Viability - SK-N-SH (AID 435; calls by dose curve; further: potency means the concentration at half of the fitted maximal effect); details: SK-N-SH neuroblastoma cell viability qHTS
Outline: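 Luminescent ATP signal served as the viability read-out after 40 hours of compound treatment of human neuroblastoma SK-N-SH cells. Concentration-response data, scaled between DMSO and 100 uM tamoxifen, gave AC50 values by standard Hill modeling.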

[15] = Cell Viability - N2a (AID 540; active means well fitted curve in the direction sought with a large enough effect; an effect the other way counts as inactive or inconclusive; further: nearly all actives have a fitted effect of over 45% in size; further: potency means the concentration at half of the fitted maximal effect;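 on activity change, negative = cytotoxicity: plate controls were DMSO alone for no effect and tamoxifen control for full effect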); details: N2a mouse neuroblastoma cell viability; activity change, negative = cytotoxicity: at 92.2 µM (top of the series)
Outline: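 N2a mouse neuroblastoma, 1500 cells/well, 5 hr settle; compound 40 hr, 37 °C; CellTiter-Glo 20 min RT; luminescence; Hill-fit AC50.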

[16] = Cell Viability - NIH 3T3 (AID 541; active means well fitted curve in the direction sought with a large enough effect; an effect the other way counts as inactive or inconclusive; further: nearly all actives have a fitted effect of over 25% in size; further: potency means the concentration at half of the fitted maximal effect;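 on activity change, negative = cytotoxicity: plate controls were DMSO alone for no effect and tamoxifen positive control for full effect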)
Outline: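 qHTS format; 40 hr compound exposure, 37 °C; CellTiter-Glo luminescence (cellular ATP) read-out after 20 min at RT. Decrease in ATP = cytotoxicity; AC50 from standard Hill fit.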

[17] = Cell Viability - HUV-EC-C (AID 542; active means well fitted curve in the direction sought with a large enough effect; an effect the other way counts as inactive or inconclusive; further: nearly all actives have a fitted effect of over 35% in size; further: potency means the concentration at half of the fitted maximal effect)
Outline: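 Luminescent ATP read-out (CellTiter-Glo, 20 min room temperature) after 40 hr compound treatment of HUV-EC-C cells at 37 °C. Concentration-response data fitted with the standard Hill equation to give AC50; tamoxifen and doxorubicin served as positive controls.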

[18] = Cell Viability - H-4-II-E (AID 543; active means well fitted curve in the direction sought with a large enough effect; an effect the other way counts as inactive or inconclusive; further: nearly all actives have a fitted effect of over 35% in size; further: potency means the concentration at half of the fitted maximal effect)
Outline: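 qHTS, rat hepatoma H-4-II-E, 1500 cells/well; 40 hr compound exposure, 37 °C; CellTiter-Glo ATP luminescence after 20 min RT; AC50 by standard Hill fit.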

[19] = Cell Viability - SH-SY5Y (AID 544; active means well fitted curve in the direction sought with a large enough effect; an effect the other way counts as inactive or inconclusive; further: nearly all actives have a fitted effect of over 55% in size; further: potency means the concentration at half of the fitted maximal effect)
Outline: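 SH-SY5Y, 1500 cells/well, 5 hr pre-incubation 37 °C; cpd 40 hr 37 °C; CellTiter-Glo 20 min RT; luminescence (ATP) read. qHTS concentration-response, Hill fit → AC50. Tamoxifen, doxorubicin as positive controls.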

[20] = Cell Viability - Mesenchymal (AID 546; active means well fitted curve in the direction sought with a large enough effect; an effect the other way counts as inactive or inconclusive;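 further: cells exposed to compound for 40 hours before reading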; further: potency means the concentration at half of the fitted maximal effect;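 on activity change, negative = cytotoxicity: 0% = DMSO only and -100% = 100 µM tamoxifen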)
Outline: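 CellTiter-Glo luminescence (intracellular ATP, 20 min room temperature) after 40 hr compound exposure at 37 °C of 1000 glomerulus-derived human kidney mesenchymal cells/well; AC50 values obtained by fitting qHTS concentration-response data to the Hill equation.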

Cc1cccc(C#Cc2ccccc2)n1
active: Potency [2] 631 nM and 158 nM
inactive: outcome [1] | activity change, negative = inhibition ([3]; at 38 µM (top of the series)) -6.27% | outcome [4] | Potency [5] > 46 µM | Potency [6] > 46 µM | Potency [7] | outcome [8]

Cc1c(OCC(F)(F)F)ccnc1CS(=O)c1nc2ccccc2[nH]1 (stereo unspecified)
active: Potency [2] 31.6 µM and 15.8 µM
inactive: outcome [1] | activity change, negative = inhibition ([3]; at 17.2 µM (top of the series)) -20.4% and -11.1% | activity change, negative = inhibition ([3]; at 38 µM (top of the series)) 0.241% | outcome [4] | Potency [5] > 46 µM and > 20.6 µM | Potency [6] > 46 µM and > 20.6 µM | Potency [7] | outcome [8]

Nc1ccc(S(N)(=O)=O)cc1
inactive: outcome [1] | Potency [9] > 92 µM | Potency [10] > 92 µM | Potency [11] > 92 µM | Potency [12] > 92 µM | Potency [13] > 92 µM | Potency [14] > 92 µM | activity change, negative = inhibition ([3]; at 17.2 µM (top of the series)) -0.0158% | outcome [4] | Potency [5] > 20.6 µM | Potency [6] > 20.6 µM | Potency [7] | Potency [15] | Potency [16] | Potency [17] | Potency [18] | Potency [19] | Potency [20] | outcome [8]

O=c1c(O)c(-c2cc(O)c(O)c(O)c2)oc2cc(O)cc(O)c12
inactive: outcome [1] | activity change, negative = inhibition ([3]; at 17.2 µM (top of the series)) -3.39% | activity change, negative = inhibition ([3]; at 38 µM (top of the series)) 11.8% | outcome [4] | Potency [5] > 46 µM and > 20.6 µM | Potency [6] > 46 µM and > 20.6 µM | outcome [8]
active: Potency [2] 5.01 µM and 2 µM and 7.94 µM | Potency [7] 12.6 µM

O=C1c2ccccc2-c2n[nH]c3cccc1c23
active: Potency [2] 126 nM and 15.8 nM | Potency [7] 1 µM
inactive: outcome [1] | activity change, negative = inhibition ([3]; at 38 µM (top of the series)) 6.14% | outcome [8]

CCC1=C(C)CN(C(=O)NCCc2ccc(S(=O)(=O)NC(=O)NC3CCC(C)CC3)cc2)C1=O (stereo unspecified)
inactive: outcome [1] | Potency [2] | activity change, negative = inhibition ([3]; at 17.2 µM (top of the series)) 4.19% | outcome [4] | Potency [5] > 20.6 µM | Potency [6] > 20.6 µM | Potency [7] | outcome [8]

NCCCCNCCCN
inactive: outcome [1] | activity change, negative = inhibition ([3]; at 38 µM (top of the series)) -4.2% | Potency [5] > 46 µM | Potency [6] > 46 µM | Potency [7] | outcome [8]
inactive and 31.6 µM (active): Potency [2]

CC1(C)NC(=O)N(c2ccc([N+](=O)[O-])c(C(F)(F)F)c2)C1=O
inactive: outcome [1] | activity change, negative = inhibition ([3]; at 17.2 µM (top of the series)) -3.85% | activity change, negative = inhibition ([3]; at 38 µM (top of the series)) 1.13% | outcome [4] | Potency [7] | outcome [8]
active: Potency [2] 12.6 µM and 3.16 µM and 2.51 µM

Oc1ccc(OCc2ccccc2)cc1
inactive: activity change, negative = inhibition ([3]; at 17.2 µM (top of the series)) -7.24% | outcome [4] | Potency [5] > 20.6 µM | Potency [6] > 20.6 µM | Potency [7] | outcome [8]
active: Potency [2] 1.58 µM

COc1ccc2cc([C@H](C)C(=O)O)ccc2c1
inactive: outcome [1] | activity change, negative = inhibition ([3]; at 17.2 µM (top of the series)) -15.8% and 6.69% and 9.43% | activity change, negative = inhibition ([3]; at 38 µM (top of the series)) 0.0959% | outcome [4] | Potency [7]

Nc1nc(Cl)nc2c1ncn2[C@H]1C[C@H](O)[C@@H](CO)O1
inactive: outcome [1] | activity change, negative = inhibition ([3]; at 17.2 µM (top of the series)) 16.6% and 27.4% | outcome [4] | Potency [5] > 20.6 µM

N=C(N=C(N)N)N1CCOCC1
inactive: outcome [1] | activity change, negative = inhibition ([3]; at 17.2 µM (top of the series)) -6.61% | outcome [4] | Potency [5] > 20.6 µM and > 46 µM | Potency [6] > 20.6 µM and > 46 µM | Potency [7] | outcome [8]

CNC[C@H](O)c1ccc(O)c(O)c1
inactive: outcome [1] | activity change, negative = inhibition ([3]; at 38 µM (top of the series)) 1.71% and -6.16% | outcome [4] | Potency [7] | outcome [8]

CS(=O)(=O)OCCCCOS(C)(=O)=O
inactive: Potency [9] > 92 µM | Potency [10] > 92 µM | Potency [11] > 92 µM | Potency [12] > 92 µM | Potency [13] > 92 µM | Potency [14] > 92 µM | Potency [7] | Potency [15] | Potency [16] | Potency [17] | Potency [18] | Potency [19] | Potency [20]

CC(=O)N1CCN(c2ccc(OC[C@H]3CO[C@](Cn4ccnc4)(c4ccc(Cl)cc4Cl)O3)cc2)CC1
inactive: Potency [5] > 46 µM | Potency [6] > 46 µM

CN(C)c1ccc2nc3ccc(=[N+](C)C)cc-3sc2c1
active: Potency [10] 14.2 µM | Potency [11] 35.6 µM | Potency [12] 4.17 µM | Potency [13] 37.8 µM | Potency [14] 10.9 µM | Potency [15] 2.51 µM | Potency [16] 0.631 µM | Potency [17] 2.51 µM | Potency [18] 7.94 µM | Potency [19] 15.8 µM | Potency [20] 31.6 µM
